Compounds with a hit are over-represented: about 31% of the library has one in this group of screens.
CYP2C19 act: increases human CYP2C19 enzyme activity; P33261; recombinant CYP2C19, luciferin-H EGE luminescence; active compounds read high; 0 = fully inhibited enzyme, 1 = untreated enzyme; activation factor at 5 µM; 96,000 tested, under 10 active; AID 1025;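 active = activation factor of at least 2 at 5 µM in the primary screen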;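 note: 0 = wells with 2.5 mM tranylcypromine and 1 = vehicle-only wells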
Target sequence (P33261 whole entry, looked up): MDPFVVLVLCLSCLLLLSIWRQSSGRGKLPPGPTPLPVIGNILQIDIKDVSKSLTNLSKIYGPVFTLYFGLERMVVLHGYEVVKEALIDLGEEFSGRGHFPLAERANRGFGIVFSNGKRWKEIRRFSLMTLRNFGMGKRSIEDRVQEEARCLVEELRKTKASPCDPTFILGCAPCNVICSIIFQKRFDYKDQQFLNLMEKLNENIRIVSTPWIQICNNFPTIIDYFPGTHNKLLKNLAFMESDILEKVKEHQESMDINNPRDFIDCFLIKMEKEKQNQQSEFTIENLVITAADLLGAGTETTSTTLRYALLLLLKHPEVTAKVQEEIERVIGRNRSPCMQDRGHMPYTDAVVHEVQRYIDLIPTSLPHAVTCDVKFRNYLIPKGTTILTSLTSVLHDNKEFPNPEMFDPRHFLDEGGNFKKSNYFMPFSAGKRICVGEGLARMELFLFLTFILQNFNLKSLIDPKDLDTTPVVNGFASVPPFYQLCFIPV
CYP2C19 inh: blocks human cytochrome P450 2C19; P33261; CYP2C19 Supersomes, luciferin-H EGE luminescence, 30 min; inhibition, % at 5 µM; actives 21% (n = 96,000);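 active = CYP2C19 inhibition above a set limit at 5 µM in the primary screen, cut at about 50% in these data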;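 note: plate controls were negative control wells for no effect and 2.5 mM tranylcypromine positive control for full effect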
CYP2C9 inh: human CYP2C9 inhibition; inhibition, % at 5 µM; P11712; CYP2C9 Supersomes, luciferin-H conversion, luminescence; actives 20% (n = 96,000); AID 777;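 active = blocking of liver enzyme CYP2C9 beyond about 50% at 5 µM, limit read from the data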
PLAP act: activates human placental alkaline phosphatase; actives 1.2% (n = 96,000); purified PLAP enzyme, luminescent substrate read-out; active compounds read high; AID 696; activation fold at 20 µM; P05187; in the data active = activation fold above about 2
CYP2C9 activ: increases human cytochrome P450 2C9 activity; P11712; recombinant CYP2C9, luciferin-H conversion, luminescence; active compounds read high; factor 1 = untreated enzyme, 0 = blocked; activation factor at 5 µM; actives 1.4% (n = 96,000); AID 1024;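 active = activation factor of 2 or more for CYP2C9 at a 5 µM dose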;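 note: 0 = sulfaphenazole-blocked wells and 1 = vehicle-only wells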
Starred values were filed as active, the others as inactive.

SMILES	CYP2C19 act	CYP2C19 inh	CYP2C9 inh	PLAP act	CYP2C9 activ
CCOC(=O)C1=C(C)NC(=O)NC1c1ccc(N(CC)CC)cc1 (stereo not given)	0.8	17	52*	0.9	0.5
Cc1ccc(S(=O)(=O)C2(C(=O)Nc3nccs3)CC2)cc1	0.7	34	16	1.1	0.8
CCc1cc2cc3c(cc2nc1SCC(=O)Nc1nnc(C)s1)OCCO3	1.1	-13	59*	1.3	0.4
Cc1ccc(NC(=O)N(Cc2ccco2)Cc2cc3cc(C)cc(C)c3nc2Cl)cc1	0.8	19	50*	1.3	0.5
CCc1nc(NCc2cccnc2)c2oc3ccccc3c2n1	0.1	92*	58*	0.9	0.4
O=C(NCc1ccc(Cl)cc1)c1ccc(Br)o1	0	95*	59*	0.7	0.4
COc1cc(-c2cc(C(F)(F)F)n3ncc(C(=O)O)c3n2)cc(OC)c1OC	0.7	26	33	1.2	0.7
OCc1nc2ccccc2n1CCCOc1ccc(Br)cc1	0.5	49	26	1.6	0.7
COc1ccc(C)cc1NC(=S)NNC(=O)c1ccccc1Cl	0.4	61*	-3	2.9*	1
Cc1ccc(-n2c(Cc3ccccc3)nnc2SCC(=O)NNC(=O)Cc2ccccc2)cc1	0.8	22	41	2.8*	0.6
O=C(NCC1CCCO1)C1CCN(S(=O)(=O)c2cccnc2)CC1 (stereo not given)	0.9	8	-5	1	1
C=CCNC(=O)C1CC(=O)N(c2ccc(OCC(=O)Nc3ccc(C)cc3)cc2)C1 (stereo not given)	1.1	-9	21	1	0.8
CCOC(=O)CSc1nc(N)c(C(=O)Nc2ccc(N(C)C)cc2)s1	0.3	65*	47	1.2	0.5
CCOC(=O)COc1ccc2c3c(c(=O)oc2c1C)CCC3	0.4	65*	79*	0.9	0.2
CCCCCCOc1cccc(N)c1	0.4	64*	35	1	0.6
N#CCCN1CCn2c1nc1ccccc12	0.9	12	-22	1	1.2
Cc1ccc(N2C(=O)c3ccc(N)cc3C2=O)cc1	0.9	14	30	0.8	0.7
Cc1cc(N2CCC(C(=O)Nc3ccc(F)cc3)CC2)nc(-c2ccccc2)n1	0.2	82*	62*	1.1	0.4
Cc1ccc2cc(CN(C)C(=O)C3CCCO3)c(=O)[nH]c2c1 (stereo not given)	1	1	-4	1	1
CCCOP(=O)(c1ccc(N(C)C)cc1)C(O)c1ccncc1 (stereo not given)	0.5	46	37	1.5	0.6
CC(C)C(=O)NC(=S)Nc1ccc(S(=O)(=O)N(C)Cc2ccccc2)cc1	0.6	40	55*	1	0.4
COc1ccccc1C(=O)N1CCN(c2ccccn2)CC1	0.7	32	27	1	0.7
CC(C)c1nnc(NC(=O)CCC(=O)Nc2ccc(F)cc2)s1	1.1	-12	-2	1	1
CCOC(=O)N1CCN(C(=O)/C(=C/c2ccccc2OC)NC(=O)c2ccccc2)CC1	0.9	10	14	1.2	0.9
COc1ccc(N(CC(=O)Nc2nccs2)S(=O)(=O)c2c(C)nn(C)c2C)cc1	0.4	58*	64*	1.1	0.4
SMILES	CYP2C19 act	CYP2C19 inh	CYP2C9 inh	PLAP act	CYP2C9 activ
CCCC(=O)NC(c1ccco1)c1c(O)ccc2ccccc12 (stereo not given)	0	97*	90*	1.3	0.1
COc1cc(CO)cc(-c2cc(CO)cc(OC)c2OC)c1OC	0.9	11	4	0.8	1
CSc1ccccc1NC(=O)c1cnc2scc(C)n2c1=O	0.9	7	19	1.2	0.8
Cc1ccc(Cn2c(Cc3ccccc3)nc3ccccc32)cc1	0.6	41	44	0.9	0.6
COc1ccc(-c2[nH]ncc2/C=C(/C#N)C(=O)NC2CCCCCC2)cc1	0.8	17	33	1.1	0.7
CCn1c(C(c2ccccc2)c2ccccc2)n[nH]c1=S	0.6	41	82*	1.9	0.2
N#CC1=C2SCN(Cc3ccco3)CN2C(=O)CC1c1c(F)cccc1Cl (stereo not given)	1	3	23	1	0.8
COc1cccc(NC(=O)COC(=O)c2c3c(nc4ccccc24)CCC(C)C3)c1 (stereo not given)	0.6	45	56*	1	0.4
Cc1nn(Cc2ccccc2Cl)c(C)c1NC(=O)CCCn1nc(C)c([N+](=O)[O-])c1C	0.5	46	9	1.4	0.9
O=C(Nc1nc(=S)ss1)c1ccc(Cl)cc1Cl	0.8	24	94*	1.1	0.1

Assay outcomes deposited in PubChem BioAssay by Sanford-Burnham Center for Chemical Genomics.
